Data on 20 molecules can be found in PubChem BioAssay.

A number with no mark means an inactive call. For some of these results: Potency and affinity values are given separately. Active and inactive are the calls of the source. Unless noted, how the calls were made is not given here.

Assay [1] can be described thus: antimalarial activity against Dd2 strain (AID 2302;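 active means growth inhibition above 50% at the single 2 µM test dose, taken to imply half-maximal potency below 2 µM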;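 further: 0% = DMSO untreated growth and 100% = chloroquine plus artemisinin killed control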). The note with it: P. falciparum Dd2 in RBCs, LDH growth readout, 72 h; at 2 µM; active compounds read high.
Assay [2] is described as follows: human hepatoma cell viability loss – ATP luminescence, cytotoxicity control for P. falciparum antimalarial project, primary screen (AID 2303;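 active means inhibition above 50%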;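 further: 0% = DMSO wells and 100% = digitonin-killed cells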). The conditions noted are these: HepG2 viability, 24-48 h, at 10 µM, active compounds read high.
For assay [3], the target named is L-lactate dehydrogenase (Plasmodium falciparum (isolate CDC / Honduras)) (UniProt Q27743). As to the kind of experiment: PfLDH activity inhibition – cell lysate, 3D7 strain, counter-screen for P. falciparum growth inhibition project (AID 2304).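 Further: 0% = vehicle and 100% = reference inhibitor.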 The note with it: P. falciparum 3D7 crude extract, LDH APAD/NBT absorbance; at 2 µM; active compounds read high.
Chain of L-lactate dehydrogenase (Plasmodium falciparum (isolate CDC / Honduras)) (Q27743 whole entry, looked up): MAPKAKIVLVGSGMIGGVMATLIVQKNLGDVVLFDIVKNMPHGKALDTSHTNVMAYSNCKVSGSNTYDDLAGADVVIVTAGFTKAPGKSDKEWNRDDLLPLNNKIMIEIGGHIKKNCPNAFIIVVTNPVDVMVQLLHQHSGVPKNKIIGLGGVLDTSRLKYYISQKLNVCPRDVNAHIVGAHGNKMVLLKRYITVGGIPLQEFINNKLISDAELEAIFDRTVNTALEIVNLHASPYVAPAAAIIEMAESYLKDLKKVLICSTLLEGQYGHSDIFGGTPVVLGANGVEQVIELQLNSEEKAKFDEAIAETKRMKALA
Assay [4] is described as follows: inhibition of 3D7 malaria parasite growth – strain 3D7 (AID 2306).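 Further: 0% = DMSO wells and 100% = chloroquine plus artemisinin control wells.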 The conditions noted are these: P. falciparum 3D7 erythrocytic growth, LDH absorbance, 72 h; at 2 µM; active compounds read high.
The target of assay [5] is Calcium-dependent protein kinase 1 (Plasmodium falciparum (isolate 3D7)) (UniProt P62344). As to the kind of experiment: PfCDPK1 kinase inhibitors, biochemical, TCAMS library (AID 1159585; cut-off not given, nearly all actives have IC50 up to about 0.98 µM;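 further: inhibitors leave more ATP so luminescence rises with inhibition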). The conditions noted are these: recombinant PfCDPK1, Kinase-Glo ATP depletion luminescence. On the technique in general: In Kinase-Glo more light means more ATP remaining.
Chain of Calcium-dependent protein kinase 1 (Plasmodium falciparum (isolate 3D7)) (P62344 whole entry, looked up): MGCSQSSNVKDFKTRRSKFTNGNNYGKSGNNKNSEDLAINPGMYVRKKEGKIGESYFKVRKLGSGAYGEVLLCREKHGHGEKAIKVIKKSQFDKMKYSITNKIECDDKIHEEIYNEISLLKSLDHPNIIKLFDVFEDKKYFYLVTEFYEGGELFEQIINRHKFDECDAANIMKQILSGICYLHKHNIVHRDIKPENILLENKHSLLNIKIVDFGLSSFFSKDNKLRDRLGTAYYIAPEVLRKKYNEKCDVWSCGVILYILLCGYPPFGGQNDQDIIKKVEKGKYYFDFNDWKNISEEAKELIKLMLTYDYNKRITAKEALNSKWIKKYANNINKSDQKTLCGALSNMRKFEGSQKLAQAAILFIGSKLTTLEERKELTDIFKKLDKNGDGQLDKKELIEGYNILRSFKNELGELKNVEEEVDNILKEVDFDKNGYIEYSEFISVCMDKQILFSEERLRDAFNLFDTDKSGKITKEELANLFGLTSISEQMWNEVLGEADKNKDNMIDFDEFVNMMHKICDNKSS
In assay [6] the target is Plasmodium falciparum protein kinase 6 (PK6, PF3D7_1337100) (UniProt Q8IDW1). As to the kind of experiment: PfPK6 kinase inhibitors, biochemical, TCAMS library (AID 1159586). The note with it: recombinant PfPK6, Kinase-Glo ATP depletion luminescence.
Chain of Plasmodium falciparum protein kinase 6 (PK6, PF3D7_1337100) (Q8IDW1 1-305): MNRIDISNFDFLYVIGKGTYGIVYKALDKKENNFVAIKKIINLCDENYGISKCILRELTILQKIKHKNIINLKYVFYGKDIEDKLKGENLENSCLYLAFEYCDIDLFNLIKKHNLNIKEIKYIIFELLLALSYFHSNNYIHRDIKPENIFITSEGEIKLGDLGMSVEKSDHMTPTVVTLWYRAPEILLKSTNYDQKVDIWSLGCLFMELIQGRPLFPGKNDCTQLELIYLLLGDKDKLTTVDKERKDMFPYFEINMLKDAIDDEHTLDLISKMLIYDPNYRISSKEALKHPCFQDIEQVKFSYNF
Assay [7] deals with Protein kinase 7 (PK7), Plasmodium falciparum 3D7 (PF3D7_0213400) (UniProt Q7YTF7). As to the kind of experiment: inhibition of Plasmodium PK7 catalytic activity – biochemical, TCAMS antimalarial set, Kinase-Glo luminescence (AID 1159587). The note with it: recombinant PfPK7, Kinase-Glo ATP depletion luminescence.
Chain of Protein kinase 7 (PK7), Plasmodium falciparum 3D7 (PF3D7_0213400) (Q7YTF7 1-343): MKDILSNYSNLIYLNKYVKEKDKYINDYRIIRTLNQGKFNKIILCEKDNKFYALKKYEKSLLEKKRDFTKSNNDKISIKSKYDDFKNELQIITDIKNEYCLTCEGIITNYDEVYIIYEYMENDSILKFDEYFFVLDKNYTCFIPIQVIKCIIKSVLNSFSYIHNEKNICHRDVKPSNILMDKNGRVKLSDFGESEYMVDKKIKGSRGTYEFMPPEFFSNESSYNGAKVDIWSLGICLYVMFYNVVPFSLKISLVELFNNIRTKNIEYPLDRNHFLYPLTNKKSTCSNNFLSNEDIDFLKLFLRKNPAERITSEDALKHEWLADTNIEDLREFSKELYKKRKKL
Assay [8] addresses Calcium-dependent protein kinase 4 (Plasmodium falciparum (isolate 3D7)) (UniProt Q8IBS5). As to the kind of experiment: PfCDPK4 kinase inhibitors, biochemical, TCAMS library (AID 1159588; cut-off not given, nearly all actives have IC50 up to about 0.91 µM). The conditions noted are these: recombinant PfCDPK4, Kinase-Glo ATP depletion luminescence.

Chain of Calcium-dependent protein kinase 4 (Plasmodium falciparum (isolate 3D7)) (Q8IBS5 whole entry, looked up): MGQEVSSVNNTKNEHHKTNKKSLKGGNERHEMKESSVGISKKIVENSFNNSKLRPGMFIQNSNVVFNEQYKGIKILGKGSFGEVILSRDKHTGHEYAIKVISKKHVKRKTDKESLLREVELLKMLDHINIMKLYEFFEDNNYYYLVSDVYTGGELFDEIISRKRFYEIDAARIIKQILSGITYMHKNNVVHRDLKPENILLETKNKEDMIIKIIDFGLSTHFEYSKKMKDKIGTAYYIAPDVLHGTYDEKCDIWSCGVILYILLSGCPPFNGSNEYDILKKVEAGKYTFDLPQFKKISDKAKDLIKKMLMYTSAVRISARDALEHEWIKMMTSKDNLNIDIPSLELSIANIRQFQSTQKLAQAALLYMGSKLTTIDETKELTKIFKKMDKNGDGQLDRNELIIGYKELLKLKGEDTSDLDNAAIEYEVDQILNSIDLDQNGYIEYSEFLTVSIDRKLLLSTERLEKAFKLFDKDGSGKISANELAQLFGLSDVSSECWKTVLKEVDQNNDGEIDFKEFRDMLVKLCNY

As for `O=C(C=NO)Nc1ccccc1[N+](=O)[O-]`, the growth inhibition was -2% in assay [1] and 99% (active) in assay [4]. Moreover, the inhibition (as a rule, the change of the read-out against control, counted positive when it falls) in assay [2] is -14%; in assay [3] it was -2%. The outcome in assay [5], in assay [6], in assay [7] and in assay [8] was inactive.
Turning to `COc1ccccc1-c1cccc(-c2cccc(NC(=O)c3ccc([N+](=O)[O-])o3)c2)n1`, the growth inhibition in assay [1] was 59% (active); in assay [4], 97% (active). In addition, the inhibition in assay [2] is 78% (active); in assay [3] it was -1%. Moreover, the result in assay [5], in assay [6], in assay [7] and in assay [8] was inactive.
As for `O=C(Nc1ccc(OC2CCN(Cc3ccc(F)cc3)CC2)c(Cl)c1)c1ccoc1`, the growth inhibition in assay [1] is 90% (active); in assay [4], 89% (active). Moreover, the values for the inhibition in assay [2] and in assay [3] were -2% and 2%, respectively. In addition, the result in assay [5], in assay [6], in assay [7] and in assay [8] was inactive.
On to `OC(CNCc1ccccc1)c1cc(OCc2ccccc2)cc(OCc2ccccc2)c1` (stereo not given), for which the growth inhibition in assay [1] was 76% (active); in assay [4], 98% (active). The inhibition in assay [2] is -14%; in assay [3], 3%. In addition, the outcome in assay [5], in assay [6], in assay [7] and in assay [8] was inactive.
Regarding `COc1ccc(C(=O)N2CCN(c3ccc([N+](=O)[O-])c(NC4CC4)c3)CC2)cc1Br`, the figures for the growth inhibition in assay [1] and in assay [4] were 68% (active) and 99% (active), respectively. The values for the inhibition in assay [2] and in assay [3] were 6% and 5%, respectively. Further, the result in assay [5], in assay [6], in assay [7] and in assay [8] was inactive.
As for `Cc1ccc2sc(N3CCN(C(=O)c4ccc([N+](=O)[O-])o4)CC3)nc2c1C`, the growth inhibition in assay [1] was 86% (active); in assay [4], 90% (active). The inhibition is -7% in assay [2] and 5% in assay [3]. For the same molecule, the result in assay [5], in assay [6], in assay [7] and in assay [8] was inactive.
`CCc1cccc(NC(=O)c2ccc(CN3CCCN(CC4CCCCC4)CC3)cc2)c1`: the growth inhibition in assay [1] was 36%; in assay [4], 84% (active). Also, the figures for the inhibition in assay [2] and in assay [3] were 44% and 0%, respectively. Moreover, the result in assay [5], in assay [6], in assay [7] and in assay [8] was inactive.
Consider `O=C(CCN(Cc1ccco1)c1nc(-c2ccc(F)cc2)nc2ccccc12)NC1CC1`, for which the growth inhibition in assay [1] was 54% (active); in assay [4], 94% (active). Also, the inhibition in assay [2] was -12%; in assay [3], 4%. Also, the result in assay [5], in assay [6], in assay [7] and in assay [8] was inactive.
For `O=C(/C=C/c1ccc(Cl)c(Cl)c1)NCCCCCCN1CCCN(C(=O)Nc2ccc(Cl)c(Cl)c2)CC1`, the growth inhibition in assay [1] was 8%; in assay [4] it was 100% (active). In addition, the inhibition in assay [2] was 25%; in assay [3], -1%. In addition, the result in assay [5], in assay [6], in assay [7] and in assay [8] was inactive.
In the case of `O=C(Nc1cccc(C(F)(F)F)c1)Nc1ccc2nonc2c1`, the growth inhibition is 76% (active) in assay [1] and 98% (active) in assay [4]. For the same molecule, the inhibition in assay [2] is -4%; in assay [3], 5%. For the same molecule, the result in assay [5], in assay [6], in assay [7] and in assay [8] was inactive.
On to `COc1ccc2nc(/C=C/c3cccc4ccc(C)nc34)[nH]c2c1`, for which the growth inhibition in assay [1] was 77% (active); in assay [4], 98% (active). The inhibition in assay [2] is 25%; in assay [3], -1%. Besides, the result in assay [5], in assay [6], in assay [7] and in assay [8] was inactive.
`COc1cc2c(cc1C(F)(F)F)N(C(=O)Nc1cc(F)cc(-c3cccnn3)c1)CC2`: the results for the growth inhibition in assay [1] and in assay [4] were 34% and 90% (active), respectively. In addition, the results for the inhibition in assay [2] and in assay [3] were 21% and 6%, respectively. Also, the result in assay [5], in assay [6], in assay [7] and in assay [8] was inactive.
In the case of `COc1ccc2nccc([C@@H](O)CN3CCC(c4cc(-c5ccc(Cl)cc5)n[nH]4)CC3)c2n1`, the growth inhibition is 56% (active) in assay [1] and 97% (active) in assay [4]. The inhibition in assay [2] is 43%; in assay [3], 0%. Also, the outcome in assay [5], in assay [6], in assay [7] and in assay [8] was inactive.
For the molecule `CCc1nc(N)nc(N)c1CCCOc1ccccc1Cl`, the growth inhibition was 13% in assay [1] and 92% (active) in assay [4]. Also, the inhibition in assay [2] is 61% (active); in assay [3], 1%. The outcome in assay [5], in assay [6], in assay [7] and in assay [8] was inactive.
In the case of `COc1cc2ccccc2c(OC)c1CCNCCCCNCCc1c(OC)cc2ccccc2c1OC`, the growth inhibition in assay [1] was 30%; in assay [4], 99% (active). Moreover, the inhibition is 100% (active) in assay [2] and 7% in assay [3]. Besides, the outcome in assay [5], in assay [6], in assay [7] and in assay [8] was inactive.
Take `Cc1cc(O)c2c(c1)OC(C)(C)C=C2C1=CCN(Cc2ccccc2)CC1`: the growth inhibition is 1% in assay [1] and 96% (active) in assay [4]. For the same molecule, the inhibition is -2% in assay [2] and -3% in assay [3]. Moreover, the result in assay [5], in assay [6], in assay [7] and in assay [8] was inactive.
For `COc1ccc(CCNC(=O)c2ccc(-n3cc(NC(=O)c4cccnc4)cn3)cc2)cc1OC`, the growth inhibition in assay [1] was 89% (active); in assay [4], 90% (active). In addition, the inhibition is 17% in assay [2] and 3% in assay [3]. For the same molecule, the outcome in assay [5], in assay [6], in assay [7] and in assay [8] was inactive.
For the molecule `Cc1ccc(NC(=O)c2cccc(N3CCN(c4ccncc4)CC3)c2)cc1F`, the growth inhibition in assay [1] is 72% (active); in assay [4], 101% (active). For the same molecule, the inhibition in assay [2] is 43%; in assay [3], -1%. Further, the result in assay [5], in assay [6], in assay [7] and in assay [8] was inactive.
With `CC1(C)N=C(N)N=C(N)N1OCC1CCCCC1`, the growth inhibition in assay [1] was 97% (active); in assay [4], 94% (active). For the same molecule, the inhibition was 67% (active) in assay [2] and 4% in assay [3]. Further, the outcome in assay [5], in assay [6], in assay [7] and in assay [8] was inactive.
As for `CC(C)c1ccc(C2CCN(CCCCNC(=O)c3ccc(NC(=O)c4ccc(C(F)(F)F)cc4)cc3)CC2)c(O)c1`, the growth inhibition in assay [1] is 100% (active); in assay [4], 99% (active). Besides, the inhibition in assay [2] was 47%; in assay [3], 7%. For the same molecule, the outcome in assay [5], in assay [6], in assay [7] and in assay [8] was inactive.
